Here are results for 8 compounds from PubChem BioAssay (Tox21).

Records with an inconclusive call do not appear. Calls of active or inactive are those of the source. Unless noted, calls follow the shape of the dose curve; as a rule, active = well fitted curve in the direction sought with a large enough effect in the repeat runs; inconclusive = weak or mixed curves; inactive = no such curve, though single readings can be large; an effect the other way counts as inactive or inconclusive.

Assay [1] is described as follows: qHTS RealTime-Glo MT Cell Viability Assay in HEK293 cells - 0 hour (AID 1224880). Also: nearly all actives have a fitted effect of over 45% in size. Also: potency is read from the fitted curve at half-maximal effect. The procedure, abridged: (§1)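 Tox21 screen in HEK293 using RealTime-Glo MT chemistry, with cells and reagent co-dispensed. Luminescence proportional to viable cell number was captured at intervals during 40 h compound exposure at 37 C.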
For orientation: Quantitative high-throughput screening tests each substance at several concentrations.

Assay [2] is described as follows: A CellTox Green Cytotoxicity Assay to monitor cytotoxicity in HEK293 cells - 32 hour (AID 1224881). Also: nearly all actives have a fitted effect of over 40% in size. An outline of the steps:
(§2)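 Seeding of HEK293 cells together with cytotoxicity dye preceded a 5 h incubation at 37 C/5% CO2. Test compounds in DMSO were then added and fluorescence monitored across 40 h.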

The nature of assay [3]: A CellTox Green Cytotoxicity Assay to monitor cytotoxicity in HepG2 cells - 0 hour (AID 1224882). Also: nearly all actives have a fitted effect of over 35% in size. An outline of the steps:
(§3)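 Nonlytic assay: viable cells exclude the dye, so fluorescence scales with cell death. HepG2 at 600 cells/well, compounds added after 5 h, signal read across 40 h.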

A short description of assay [4]: A CellTox Green Cytotoxicity Assay to monitor cytotoxicity in HepG2 cells - 32 hour (AID 1224883). Also: nearly all actives have a fitted effect of over 50% in size. The procedure, abridged: as §3
Assay [5] in a line: qHTS RealTime-Glo MT Cell Viability Assay in HepG2 cells - 16 hour (AID 1224885). Also: nearly all actives have a fitted effect of over 50% in size. The procedure, abridged:
(§4)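 HepG2 cells (600/well) were dispensed with RealTime-Glo reagents, incubated 5 h at 37 °C, then treated with compounds in DMSO for up to 40 h. Nonlytic NanoLuc luminescence reflecting viable cells was read at each stated time point.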

Assay [6] can be described thus: qHTS RealTime-Glo MT Cell Viability Assay in HEK293 cells - 24 hour (AID 1224886). Also: nearly all actives have a fitted effect of over 50% in size. Also: potency is read from the fitted curve at half-maximal effect. The procedure, abridged: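 HEK293 cells seeded with NanoLuc/prosubstrate reagent, rested 5 h at 37 C, then dosed and kept at 37 C up to 40 h. Nonlytic real-time luminescence from viable cells read at 0, 8, 16, 24, 32 and 40 h.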
A short description of assay [7]: qHTS RealTime-Glo MT Cell Viability Assay in HEK293 cells - 8 hour (AID 1224887). Also: nearly all actives have a fitted effect of over 50% in size. Also: potency is read from the fitted curve at half-maximal effect. The procedure, abridged:
as §1

Assay [8] can be described thus: A CellTox Green Cytotoxicity Assay to monitor cytotoxicity in HEK293 cells - 16 hour (AID 1224888). Also: nearly all actives have a fitted effect of over 35% in size. An outline of the steps: as §2
The nature of assay [9]: qHTS RealTime-Glo MT Cell Viability Assay in HepG2 cells - 0 hour (AID 1224889). Also: nearly all actives have a fitted effect of over 50% in size. Also: potency is read from the fitted curve at half-maximal effect. The procedure, abridged: as §4
Assay [10] can be described thus: A CellTox Green Cytotoxicity Assay to monitor cytotoxicity in HepG2 cells - 8 hour (AID 1224890). Also: nearly all actives have a fitted effect of over 45% in size. The procedure, abridged: as §3
A short description of assay [11]: qHTS assay to identify small molecule antagonists of the estrogen receptor alpha (ER-alpha) signaling pathway using the BG1 cell line in the presence of 0.1 nM 17-beta-estradiol - cell viability counter screen (AID 1259241). Also: nearly all actives have a fitted effect of over 40% in size. Also: potency is read from the fitted curve at half-maximal effect. An outline of the steps:
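Estradiol-stimulated (0.1 nM) VM7Luc4E2 cells exposed to compounds 22 hr; viability measured by fluorescence of cleaved CellTiter-Fluor substrate after 30 min.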

A short description of assay [12]: qHTS assay to identify small molecule antagonists of the androgen receptor (AR) signaling pathway using the MDA cell line in the presence of 0.5 nM R1881 - cell viability counter screen (AID 1259242). Also: nearly all actives have a fitted effect of over 45% in size. Also: potency is read from the fitted curve at half-maximal effect. The procedure, abridged:
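R1881 at 0.5 nM final stimulated MDA-kb2 cells during 16 hr compound treatment at 37C. Cytotoxicity read: CellTiter-Fluor fluorescence after 30 min.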

The target of assay [13] is Estrogen receptor (Homo sapiens) (UniProt P03372). The experiment in a line: qHTS assay to identify small molecule antagonists of the estrogen receptor alpha (ER-alpha) signaling pathway using the BG1 cell line in the presence of 0.1 nM 17-beta-estradiol (AID 1259244). Also: nearly all actives have a fitted effect of over 50% in size. An outline of the steps: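 VM7Luc4E2; 4xERE-luciferase; 0.1 nM E2 final; 22 h co-incubation, 37C; ONE-Glo luminescence after 30 min at room temperature.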

A short description of assay [14]: qHTS assay to identify small molecule HDAC inhibitors (AID 1259364). Also: potency is read from the fitted curve at half-maximal effect.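 Also: wild-type HCT-116 cells with endogenous class I/II HDAC activity; nearly all actives have a fitted effect of over 45% in size.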 An outline of the steps: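 Relative class I and II HDAC activity is taken from the luminogenic signal in HCT-116 cells, with compound exposure 2 hr and reagent development 30 min at room temperature.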
Assay [15] is described as follows: qHTS assay to identify small molecule HDAC inhibitors - cell viability counter screen (AID 1259365). Also: nearly all actives have a fitted effect of over 50% in size. Also: potency is read from the fitted curve at half-maximal effect. An outline of the steps:
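After overnight seeding at 1,500 cells per well, wild-type HCT-116 cultures took up compounds in DMSO for 2hr at 37 C. Viable cell content came from luminescence with CellTiter-Glo.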

Assay [16] can be described thus: qHTS assay to identify small molecule agonists of the sonic hedgehog signaling (Shh) pathway - cell viability counter screen (AID 1259366). Also: nearly all actives have a fitted effect of over 50% in size. Also: potency is read from the fitted curve at half-maximal effect. The procedure, abridged:
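Same-well cytotoxicity read. Gli1-Luc reporter 3T3 cells; compounds 24hr, 37C/5% CO2; CellTiter-Fluor fluorescence.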

Assay [17] in a line: qHTS assay to identify small molecule antagonists of the sonic hedgehog signaling (Shh) pathway - cell viability counter screen (AID 1259367). Also: nearly all actives have a fitted effect of over 55% in size. Also: potency is read from the fitted curve at half-maximal effect. The procedure, abridged: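 NIH/3T3-derived Gli1-Luc reporter cells (2,000 per well) rested 4 hr at 37 C, then received DMSO compounds plus conditioned medium. After 23 hr of treatment, CellTiter-Fluor was added for 1 hr at 37C and fluorescence read.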

A short description of assay [18]: qHTS assay to identify small molecule phospholipidosis (PLD) inducers (AID 1259344; active = well fitted curve in the direction sought with a large enough effect; an effect the other way counts as inactive or inconclusive). The procedure, abridged: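 HepG2 cells on collagen I, attached 4 h at 37 C, were co-treated with compound and LipidTOX Red dye for 24 h at 37 C, then fixed with paraformaldehyde plus Hoechst 33342 and imaged by high-content microscopy for phospholipid accumulation.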
The nature of assay [19]: A CellTox Green Cytotoxicity Assay to monitor cytotoxicity in HEK293 cells - 8 hour (AID 1224884). Also: nearly all actives have a fitted effect of over 35% in size. The procedure, abridged:
as §2

Assay [20] has as its target Androgen receptor (Homo sapiens) (UniProt P10275). The experiment in a line: qHTS assay to identify small molecule antagonists of the androgen receptor (AR) signaling pathway using the MDA cell line in the presence of 0.5 nM R1881 (AID 1259243). Also: nearly all actives have a fitted effect of over 50% in size. Also: potency is read from the fitted curve at half-maximal effect. An outline of the steps:
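We exposed MDA-kb2 cells to compounds under 0.5 nM R1881 stimulation for 16 hr at 37C and quantified MMTV-driven luciferase by luminescence.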

Sequence of Androgen receptor (Homo sapiens) (P10275 whole entry, looked up): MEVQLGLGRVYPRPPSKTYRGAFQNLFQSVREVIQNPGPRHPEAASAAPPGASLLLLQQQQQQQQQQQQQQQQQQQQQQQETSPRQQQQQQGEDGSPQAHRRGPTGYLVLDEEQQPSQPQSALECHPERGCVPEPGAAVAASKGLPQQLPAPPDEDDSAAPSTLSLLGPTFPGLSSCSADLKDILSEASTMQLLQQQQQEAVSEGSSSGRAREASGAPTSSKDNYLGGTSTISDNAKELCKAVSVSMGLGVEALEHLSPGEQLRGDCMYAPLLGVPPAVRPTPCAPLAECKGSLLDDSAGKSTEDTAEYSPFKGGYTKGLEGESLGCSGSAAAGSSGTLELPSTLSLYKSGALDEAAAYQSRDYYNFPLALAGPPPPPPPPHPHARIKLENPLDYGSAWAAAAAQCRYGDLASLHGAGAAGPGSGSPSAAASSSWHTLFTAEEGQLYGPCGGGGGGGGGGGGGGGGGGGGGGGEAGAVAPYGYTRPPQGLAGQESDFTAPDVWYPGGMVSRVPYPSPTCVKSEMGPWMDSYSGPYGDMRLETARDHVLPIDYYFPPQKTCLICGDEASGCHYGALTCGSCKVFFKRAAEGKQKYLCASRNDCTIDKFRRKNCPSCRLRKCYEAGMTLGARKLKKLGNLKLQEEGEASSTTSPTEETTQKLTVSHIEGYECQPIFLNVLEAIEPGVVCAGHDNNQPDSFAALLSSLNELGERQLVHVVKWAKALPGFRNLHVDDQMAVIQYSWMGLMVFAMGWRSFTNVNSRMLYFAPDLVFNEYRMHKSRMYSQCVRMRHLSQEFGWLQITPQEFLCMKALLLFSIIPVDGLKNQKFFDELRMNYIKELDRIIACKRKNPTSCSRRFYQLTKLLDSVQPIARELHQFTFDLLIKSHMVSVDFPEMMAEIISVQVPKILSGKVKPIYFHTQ
Sequence of Estrogen receptor (Homo sapiens) (P03372 whole entry, looked up): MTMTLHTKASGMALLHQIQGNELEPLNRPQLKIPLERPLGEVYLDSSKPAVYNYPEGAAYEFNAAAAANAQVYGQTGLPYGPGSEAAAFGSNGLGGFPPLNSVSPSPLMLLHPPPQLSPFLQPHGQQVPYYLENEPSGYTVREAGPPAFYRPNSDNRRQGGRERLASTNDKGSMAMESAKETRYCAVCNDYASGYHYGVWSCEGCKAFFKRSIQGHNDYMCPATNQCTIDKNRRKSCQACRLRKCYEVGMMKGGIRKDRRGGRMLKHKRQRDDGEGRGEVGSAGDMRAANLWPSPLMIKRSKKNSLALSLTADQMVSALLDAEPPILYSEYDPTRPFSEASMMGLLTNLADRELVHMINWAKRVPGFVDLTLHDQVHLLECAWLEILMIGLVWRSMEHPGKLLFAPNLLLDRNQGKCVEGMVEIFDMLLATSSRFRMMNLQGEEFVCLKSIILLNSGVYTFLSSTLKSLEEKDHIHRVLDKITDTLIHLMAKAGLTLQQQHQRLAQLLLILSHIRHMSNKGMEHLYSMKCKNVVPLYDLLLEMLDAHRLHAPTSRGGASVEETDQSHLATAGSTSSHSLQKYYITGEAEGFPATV

With `C=C(C)C(=O)OCCC(F)(F)C(F)(F)C(F)(F)C(F)(F)C(F)(F)C(F)(F)F`, the Potency result in assay [1], in assay [2], in assay [3], in [4], in assay [5] and in assay [6] was “inactive” in each case. Moreover, the Potency result in assay [7], in assay [8], in assay [9], in assay [10], in assay [11] and in assay [12] was “inactive” in each case. The Potency entry in assay [13], in assay [14], in assay [15], in assay [16] and in assay [17] was “inactive” throughout.

`Nc1ccn([C@H]2CS[C@@H](CO)O2)c(=O)n1`: the Potency result in assay [1], in assay [2], in assay [3], in [4], in assay [5] and in assay [6] was “inactive” each time. The Potency entry in assay [7], in [8], in [9], in [10], in assay [11] and in assay [12] was “inactive” throughout. Further, the Potency entry in [18], in assay [15], in [16] and in [17] was “inactive” each time.

For the compound `Cc1ccc(N(CCO)CCO)cc1`, the Potency result in assay [1], in assay [2], in assay [3], in assay [4], in assay [5] and in assay [6] was “inactive” in each case. Also, the Potency entry in assay [7], in assay [8], in assay [9], in [10], in assay [11] and in assay [12] was “inactive” each time. The Potency entry in [13], in assay [14], in [15], in assay [16] and in assay [17] was “inactive” each time.

With `O=C(Nc1ccc(C(=O)O)c(O)c1)c1ccccc1`, the Potency result in assay [1], in assay [2], in [3], in assay [4], in [5] and in [6] was “inactive” each time. Also, the Potency result in assay [7], in assay [8], in assay [9], in assay [10], in assay [11] and in assay [12] was “inactive” throughout. Besides, the Potency result in assay [13], in [18], in assay [15], in assay [16] and in assay [17] was “inactive” each time. In [14], the Potency is 1.68 µM (active).

In the case of `CCN(CC)C(=O)/C(C#N)=C/c1cc(O)c(O)c([N+](=O)[O-])c1`, the Potency entry in assay [1], in assay [2], in assay [3], in assay [4], in assay [19] and in [6] was “inactive” each time. Besides, the Potency entry in [7], in assay [8], in assay [9], in assay [10], in [13] and in [15] was “inactive” each time. Besides, in assay [16], the Potency entry is “inactive”. For the same compound, the Potency in assay [20] is 23.7 µM (active).

Take `Cc1c(C2(c3cc(Br)c(O)c(Br)c3C)OS(=O)(=O)c3ccccc32)cc(Br)c(O)c1Br`: the Potency is 15 µM (active) in [1]; 13.4 µM (active) in assay [9]; 13.3 µM (active) in assay [11]; 10.5 µM (active) in [12]; 4.2 µM (active) in [14]; 4.2 µM (active) in assay [15]. Further, the Potency is 9.4 µM (active) in [16] and 10.5 µM (active) in assay [17]. Moreover, the Potency entry in assay [2], in assay [3], in assay [4], in assay [5], in assay [6] and in [8] was “inactive” throughout. Moreover, the Potency result in assay [10] is “inactive”.

As for `CNS(=O)(=O)c1cc(C(=O)N2CCC(CCN3C4CCC3CC(n3c(C)nc5ccccc53)C4)(c3cccc(F)c3)CC2)c(Cl)cc1F` (stereo not given), the Potency result in assay [1], in [2], in [3], in [4], in assay [19] and in assay [8] was “inactive” in each case. Also, the Potency entry in assay [10], in assay [11], in [12], in [14], in assay [15] and in assay [17] was “inactive” each time. The Potency in [6] is 4.36 µM (active); in assay [7], 3.89 µM (active); in assay [20] it was 24.3 µM (active).

`CC(=O)c1ccc[nH]1`: the Potency entry in assay [2], in assay [3], in assay [4], in assay [19], in assay [5] and in assay [6] was “inactive” throughout. Besides, the Potency result in assay [7], in assay [8], in assay [9], in assay [10], in assay [11] and in [12] was “inactive” throughout. The Potency entry in [20], in assay [13], in assay [14], in [15], in assay [16] and in assay [17] was “inactive” each time.
